Most compounds without a hit are left out; they make up all but 4.4% or so of the library.
PfHsp90 yeast 2 – growth inhibition of PfHsp90-expressing yeast, primary screen, antimalarial PfHsp90 inhibitor project, S. cerevisiae, BacTiter-Glo luminescence, single point, set 2; BacTiter-Glo ATP, 48 h; yeast lacking PDR1 and PDR3 efflux regulators; inhibition, % at 9.4 µM; actives 0.32% (n = 310,000); AID 504621, 2011;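 active = every replicate shows inhibition above about 80%, whatever the replicate mean, limit read from the data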;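 note: 0% = DMSO neutral controls and 100% = 20 µM radicicol positive controls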
TIM10 inh – growth inhibitors of isogenic TIM10 control yeast, primary screen, counter-screen for tim10-1 yeast inhibitor project, luminescence, uHTS; AID 463195, 2010; S. cerevisiae TIM10 strain growth, BacTiter-Glo luminescence, 24 h; inhibition, % at 10 µM; actives 1.4% (n = 330,000);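 active = inhibition of 40% or more at the single tested concentration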;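 note: wild-type TIM10 isogenic control strain grown at permissive 25 °C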
tim23-1 inh – growth inhibitors of tim23-1 mutant yeast, primary screen, luminescence, uHTS; S. cerevisiae tim23-1 growth, BacTiter-Glo luminescence, 24 h; inhibition, % at 20 µM; actives 1.3% (n = 330,000); AID 463212, 2010;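 active = growth inhibition of the mutant yeast at or above 50%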;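 note: temperature-sensitive mutant grown at 25 °C; plate controls were DMSO-treated mutant yeast for no effect and medium wells lacking yeast for full effect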
SKKanGAS inh – S. pyogenes SKKanGAS growth inhibitors in kanamycin, primary screen, streptokinase expression inhibitor project, SKKanGAS strain, BacTiter-Glo luminescence | 6 h | AID 1662, 2009 | actives 1.3% (n = 300,000) | inhibition, % at 7.5 µM;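 active = mean replicate score, as percent of positive control median, at least 50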;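 note: strain carries kanamycin resistance gene driven by streptokinase promoter and grows in 40 µg/ml kanamycin; loss of luminescence reflects streptokinase promoter inhibition or plain growth inhibition; 0% = median of DMSO wells and 100% = positive control at its reference dose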
tim10-1 inh – growth inhibitors of tim10-1 mutant yeast, primary screen, luminescence, uHTS. S. cerevisiae tim10-1 ts strain growth, BacTiter-Glo, 24 h. inhibition, % at 20 µM. actives 2.2% (n = 330,000). AID 463190, 2010;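 active = inhibition of at least 40%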;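 note: mutant grown at 25 °C; 0% = DMSO wells with yeast and 100% = wells holding no yeast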
Starred values were filed as active, the others as inactive; / = not tested or not shown; ! = a repeat was not active.

SMILES	PfHsp90 yeast 2	TIM10 inh	tim23-1 inh	SKKanGAS inh	tim10-1 inh
CC1CCc2c(sc3ncnc(SCC(=O)N(C)C4CCS(=O)(=O)C4)c23)C1 (centres undefined)	-5	10	11	/	15
Cc1cccc(NC(=O)c2ccc(S(=O)(=O)N3CCCCC3)cc2)n1	-29	18	13	-5	26
COc1ccccc1/C=C/C=c1\sc2nc(=O)c(Cc3ccccc3)nn2c1=O	4	-6	11	7	10
CN(/N=C/c1ccc(O)cc1O)c1nc(-c2ccccc2)cc(-c2ccccc2)n1	-14	18	24	71*	23
Cn1c(CC(=O)Nc2ccccc2)cc2ccccc21	-11	-5	9	2	-22
C/C(=N\NC(=O)c1cc(Br)ccc1O)c1ccccn1	7	11	-2	97*	12
Nc1c(C(=O)Nc2nc3ccccc3s2)sc2nc(-c3cccs3)ccc12	-23	7	3	50*	21
CCCc1nc2ccc(NC(=O)c3cccs3)cc2c(=O)n1Cc1ccc(Cl)cc1	-11	21	13	31	-8
COCc1cc(Sc2c(Cl)cccc2Cl)nc(-c2ccccc2)n1	-11	-7	12	66*	-4
C[C@H](CO)N1C[C@H](C)[C@@H](CN(C)Cc2ccc3c(c2)OCO3)Oc2ccc(NC(=O)Cn3cnnn3)cc2C1=O	9	-5	13	/	6
Cc1nc(N)sc1N=Nc1ccc(F)cc1	4	20	36	81*	19
CCOC(=O)N1CCN(C(=O)CN(c2ccccc2)S(C)(=O)=O)CC1	-38	-9	-1	-10	-4
Cc1ccc2c(c1)C(=O)CC1(CCC(C(C)(C)C)CC1)O2 (centres undefined)	-16	-5	15	68*	9
COc1cccc(C(=O)Nc2nnc(-c3cccs3)o2)c1	-5	1	1	77*	12
C=C1C(O)[C@@H]2O[C@]3(CC[C@H](/C=C/C(C)[C@@H]4CC(C)=CC5(O[C@H](C[C@@](C)(O)CO)CCC5O)O4)O3)CC[C@H]2O[C@@H]1C(O)CC(C)[C@H]1OC2(CCCCO2)CCC1C (some centres undefined)	/	7	10	/	8
CCOC(=O)CC1(C)NC(C(=O)O)C(C)(C)S1 (centres undefined)	3	/	/	/	/
Cc1onc(-c2ccccc2)c1C(=O)NNC(=S)NC(=O)c1ccc(Cl)cc1Cl	-23	29	-1	80*	13
C[C@]12CC[C@@H]3c4ccc(OS(=O)(=O)O)cc4CC[C@H]3[C@@H]1CCC2=O	-15	0	-9	-3	-13
CCOC(=O)C1=CN(Cc2cccc(F)c2)S(=O)(=O)N(CC)C1c1ccc(C(F)(F)F)cc1 (centres undefined)	3	-5	32	/	14
COc1ccc(-c2cc(C(=O)NNC(=S)NC(=O)c3c(-c4ccccc4)noc3C)[nH]n2)cc1	-26	8	8	93*	29
COc1cccc(CC(=O)NNC(=O)c2c(-c3ccccc3)noc2C)c1	/	-10	-3	-3	-18
Cc1csc(NC(=O)c2ccc(Cn3nc(C)c(Br)c3C)o2)n1	-4	14	49	7	26
COc1ccc(/C=C2/Sc3ccc(C(=O)N4CCc5ccccc5C4)cc3NC2=O)cc1	-36	25	14	102*	29
OCC(CO)c1cnnc2ccccc12	9	/	/	/	/
Cc1[nH]oc(=O)c1N=Nc1c(Cl)cccc1Cl	106*	-17	-80	0	-45
SMILES	PfHsp90 yeast 2	TIM10 inh	tim23-1 inh	SKKanGAS inh	tim10-1 inh
NC(=S)Nc1cccc2cccnc12	6	4	23	-3	21
O=C(COc1ccc(Cl)cc1Br)Nc1ccncc1	-7	-54	-61	-6	-27
CC(=O)O[C@H]1C[C@@]2(C)[C@@H](C[C@@H](O)[C@H]3[C@@]4(C)CC[C@@H](O)[C@@H](C)[C@@H]4CC[C@@]32C)/C1=C(\CCC=C(C)C)C(=O)O	1	7	-5	109*	7
CO[C@H]1C=CO[C@@]2(C)Oc3c(C)c(O)c4c(O)c(c(C=NN5CCN(C6CCCC6)CC5)c(O)c4c3C2=O)NC(=O)C(C)=CC=C[C@H](C)[C@H](O)[C@@H](C)[C@@H](O)[C@@H](C)[C@H](OC(C)=O)[C@@H]1C	/	12	18	105*	15
CCOc1ccc(OCc2ccc(C(=O)N/N=C(\C)c3ccccn3)cc2)cc1	6	/	/	92*	/
CCN(CC(=O)Nc1ccccc1C(F)(F)F)C(=O)c1ccccc1OCc1ccc(F)cc1	17	/	/	/	/
O=C(O)c1ccc(NC(=S)NC(=O)c2ccc(-c3ccc(Br)cc3)o2)cc1	/	/	/	55*	/
CCC(Oc1ccccc1)C(=O)Nc1ccccc1N1CCCCC1 (centres undefined)	36	-23	20	61*	-6
Cc1ccc(Cn2c(=O)n(Cc3ccco3)c(=O)c3ccccc32)cc1	3	19	20	55*	33
Nc1cc(C(Cl)=C(Cl)Cl)c(S(N)(=O)=O)cc1S(N)(=O)=O	-6	2	-5	/	5
CCn1c(COc2ccccc2)nnc1SCC(=O)CC(=O)Nc1ccccc1OC	/	28	28	34	25
N=C1S/C(=C\c2ccco2)C(=O)N1c1nccs1	-84	21	8	81*	-12
Cn1c(N)c(C(=O)COC(=O)Cc2ccc(Cl)c(Cl)c2)c(=O)n(C)c1=O	-2	6	24	/	8
O=C(Nc1nncs1)c1cc2c(s1)CCC2	29	5	19	-2	-3
CC1(C(=O)OCC(=O)Nc2nnc(-c3ccccc3)o2)CC1(Cl)Cl (centres undefined)	-7	-2	7	73*	-8
COc1cccc(CNC(=O)C(=O)NCC2OCCCN2S(=O)(=O)c2cc(C)ccc2C)c1 (centres undefined)	-3	16	24	5	23

Source: PubChem
